According to the supplement of paper PMC10849652:
The full data set covers some 8,800 targets. This sample favours those with a hit. About 0.5% of all pairs of compound and target were hits.

compound: Cc1ccc(-n2nc(C(C)(C)C)cc2NC(=O)Nc2ccc(OCCN3CCOCC3)c3ccccc23)cc1 [doramapimod]; experiment: log2 fold change, soluble protein after heating vs DMSO (PISA); higher = thermal stabilisation; K562 lysate, 10 uM; active = over 0.2 and 3.5 SD of the protein, either way, in both replicates (recomputed)
In short: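 Thermal stability, expressed as log-two fold change relative to solvent controls, is given from duplicates. Crude K562 extract in PBS pH 7.4 with 1 mM MgCl2, at 1 mg/mL protein, was treated with 10 μM compound for 30 min and heated in aliquots for 3 min across 48°C-58°C. After pooling, adjustment to 0.5% NP-40 at 4°C and centrifugation at 21,000xg for 90 min, supernatant protein was measured by TMTpro 16plex LC-MS/MS with channel sums equalised.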

Chain of UniProt Q15813 (Q15813 whole entry, looked up): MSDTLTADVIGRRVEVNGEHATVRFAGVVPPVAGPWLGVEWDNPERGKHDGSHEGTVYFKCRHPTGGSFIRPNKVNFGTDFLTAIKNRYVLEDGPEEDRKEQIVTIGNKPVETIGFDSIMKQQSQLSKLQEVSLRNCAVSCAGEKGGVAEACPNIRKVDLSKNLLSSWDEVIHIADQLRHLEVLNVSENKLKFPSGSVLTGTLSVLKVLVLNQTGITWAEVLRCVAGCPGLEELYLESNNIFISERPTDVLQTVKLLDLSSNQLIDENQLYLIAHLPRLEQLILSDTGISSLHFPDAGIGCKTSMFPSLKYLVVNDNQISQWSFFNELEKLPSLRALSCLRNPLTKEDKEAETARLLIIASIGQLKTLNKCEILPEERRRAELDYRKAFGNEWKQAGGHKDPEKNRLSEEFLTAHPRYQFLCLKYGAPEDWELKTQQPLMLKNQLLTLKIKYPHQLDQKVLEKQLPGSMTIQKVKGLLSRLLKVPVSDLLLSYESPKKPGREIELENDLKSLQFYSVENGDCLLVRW
Chain of UniProt P68363 (P68363 whole entry, looked up): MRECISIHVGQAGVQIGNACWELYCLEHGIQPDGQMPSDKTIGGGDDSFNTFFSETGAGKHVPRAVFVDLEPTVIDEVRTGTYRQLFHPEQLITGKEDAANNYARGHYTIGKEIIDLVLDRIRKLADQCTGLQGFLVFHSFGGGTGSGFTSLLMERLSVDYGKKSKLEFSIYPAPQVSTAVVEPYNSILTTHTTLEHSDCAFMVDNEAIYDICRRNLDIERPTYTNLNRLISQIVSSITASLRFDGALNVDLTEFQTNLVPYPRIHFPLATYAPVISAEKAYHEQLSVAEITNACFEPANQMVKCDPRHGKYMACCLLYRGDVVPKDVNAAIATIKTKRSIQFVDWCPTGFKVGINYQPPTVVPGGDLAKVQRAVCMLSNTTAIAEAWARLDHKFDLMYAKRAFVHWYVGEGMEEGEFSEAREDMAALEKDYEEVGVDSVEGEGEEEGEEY
Chain of UniProt Q96CW5 (Q96CW5 whole entry, looked up): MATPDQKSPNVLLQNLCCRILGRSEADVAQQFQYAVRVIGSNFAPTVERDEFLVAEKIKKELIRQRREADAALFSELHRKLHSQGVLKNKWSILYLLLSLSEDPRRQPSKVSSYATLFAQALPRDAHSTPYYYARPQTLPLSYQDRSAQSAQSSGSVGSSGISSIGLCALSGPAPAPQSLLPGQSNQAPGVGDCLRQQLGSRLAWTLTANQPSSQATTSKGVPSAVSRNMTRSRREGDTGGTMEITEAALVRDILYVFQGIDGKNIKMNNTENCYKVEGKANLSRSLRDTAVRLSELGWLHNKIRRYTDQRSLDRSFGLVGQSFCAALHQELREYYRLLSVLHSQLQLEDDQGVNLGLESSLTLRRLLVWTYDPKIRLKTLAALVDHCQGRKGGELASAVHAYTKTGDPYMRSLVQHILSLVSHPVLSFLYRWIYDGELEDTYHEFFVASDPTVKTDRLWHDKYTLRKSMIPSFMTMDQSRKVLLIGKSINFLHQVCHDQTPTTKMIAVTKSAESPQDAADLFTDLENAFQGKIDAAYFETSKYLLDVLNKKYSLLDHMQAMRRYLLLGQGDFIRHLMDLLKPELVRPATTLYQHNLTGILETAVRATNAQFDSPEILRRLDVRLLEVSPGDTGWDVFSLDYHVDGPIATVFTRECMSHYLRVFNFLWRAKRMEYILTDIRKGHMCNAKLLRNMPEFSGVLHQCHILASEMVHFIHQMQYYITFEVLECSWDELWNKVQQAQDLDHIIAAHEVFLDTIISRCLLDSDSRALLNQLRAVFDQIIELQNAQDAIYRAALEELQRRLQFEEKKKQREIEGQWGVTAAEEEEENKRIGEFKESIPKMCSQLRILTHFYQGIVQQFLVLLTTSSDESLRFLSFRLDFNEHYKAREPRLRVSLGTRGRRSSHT
Chain of UniProt Q9NX07 (Q9NX07 whole entry, looked up): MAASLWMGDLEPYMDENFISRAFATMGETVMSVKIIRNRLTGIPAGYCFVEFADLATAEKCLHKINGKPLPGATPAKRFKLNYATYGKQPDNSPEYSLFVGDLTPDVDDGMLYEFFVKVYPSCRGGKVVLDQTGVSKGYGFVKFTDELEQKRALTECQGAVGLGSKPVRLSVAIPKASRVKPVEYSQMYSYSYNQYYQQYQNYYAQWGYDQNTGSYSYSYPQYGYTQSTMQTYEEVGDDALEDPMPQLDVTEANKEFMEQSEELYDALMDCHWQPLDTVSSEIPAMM
Chain of UniProt Q6ZT12 (Q6ZT12 whole entry, looked up): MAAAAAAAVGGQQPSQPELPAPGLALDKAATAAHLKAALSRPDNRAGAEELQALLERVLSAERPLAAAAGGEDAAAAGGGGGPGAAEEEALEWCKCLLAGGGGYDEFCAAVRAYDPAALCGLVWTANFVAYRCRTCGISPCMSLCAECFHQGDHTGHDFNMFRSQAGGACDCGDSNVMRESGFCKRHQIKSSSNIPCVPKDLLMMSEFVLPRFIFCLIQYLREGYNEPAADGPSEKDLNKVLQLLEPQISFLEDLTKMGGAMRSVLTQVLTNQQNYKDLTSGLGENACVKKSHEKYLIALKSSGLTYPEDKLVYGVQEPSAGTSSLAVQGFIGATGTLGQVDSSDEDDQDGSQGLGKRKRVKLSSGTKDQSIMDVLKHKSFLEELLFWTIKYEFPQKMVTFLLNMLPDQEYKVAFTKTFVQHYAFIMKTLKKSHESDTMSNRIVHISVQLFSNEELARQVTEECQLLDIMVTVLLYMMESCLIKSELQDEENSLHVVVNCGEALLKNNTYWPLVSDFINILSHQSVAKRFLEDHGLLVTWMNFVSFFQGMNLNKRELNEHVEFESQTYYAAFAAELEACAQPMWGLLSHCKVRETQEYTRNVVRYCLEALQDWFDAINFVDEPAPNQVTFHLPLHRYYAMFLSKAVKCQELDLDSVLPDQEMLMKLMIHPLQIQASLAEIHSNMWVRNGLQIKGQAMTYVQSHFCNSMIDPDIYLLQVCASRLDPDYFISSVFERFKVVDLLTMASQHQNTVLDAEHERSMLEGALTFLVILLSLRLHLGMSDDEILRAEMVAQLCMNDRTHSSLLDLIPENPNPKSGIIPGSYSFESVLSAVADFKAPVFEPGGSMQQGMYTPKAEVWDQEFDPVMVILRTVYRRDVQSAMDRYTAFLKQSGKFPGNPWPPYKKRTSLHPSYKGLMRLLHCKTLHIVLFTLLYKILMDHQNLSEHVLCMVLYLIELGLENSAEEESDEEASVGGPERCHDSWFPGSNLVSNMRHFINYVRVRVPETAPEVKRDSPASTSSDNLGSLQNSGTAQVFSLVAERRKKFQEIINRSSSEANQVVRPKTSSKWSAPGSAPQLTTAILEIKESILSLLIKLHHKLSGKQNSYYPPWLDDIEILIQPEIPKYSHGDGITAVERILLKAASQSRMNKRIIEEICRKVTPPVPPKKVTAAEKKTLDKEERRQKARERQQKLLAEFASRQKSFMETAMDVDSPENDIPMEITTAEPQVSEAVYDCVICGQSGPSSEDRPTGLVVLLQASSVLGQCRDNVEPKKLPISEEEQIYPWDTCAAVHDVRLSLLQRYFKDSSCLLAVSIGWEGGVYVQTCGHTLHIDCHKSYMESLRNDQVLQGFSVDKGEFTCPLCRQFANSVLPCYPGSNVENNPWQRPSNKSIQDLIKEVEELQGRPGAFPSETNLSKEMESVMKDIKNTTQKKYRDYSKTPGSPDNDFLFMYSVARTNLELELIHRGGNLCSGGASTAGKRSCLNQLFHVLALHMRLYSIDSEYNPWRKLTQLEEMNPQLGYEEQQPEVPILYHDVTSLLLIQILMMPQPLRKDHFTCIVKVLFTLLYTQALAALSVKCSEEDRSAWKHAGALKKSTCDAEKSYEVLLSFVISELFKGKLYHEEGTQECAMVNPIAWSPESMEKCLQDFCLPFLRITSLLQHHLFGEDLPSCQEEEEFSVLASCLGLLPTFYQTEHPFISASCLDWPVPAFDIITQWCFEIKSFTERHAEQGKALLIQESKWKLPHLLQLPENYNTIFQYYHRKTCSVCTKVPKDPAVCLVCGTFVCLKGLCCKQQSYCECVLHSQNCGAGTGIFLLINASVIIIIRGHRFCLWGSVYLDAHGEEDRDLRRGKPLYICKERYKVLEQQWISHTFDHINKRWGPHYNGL
Chain of UniProt Q9Y5K5 (Q9Y5K5 whole entry, looked up): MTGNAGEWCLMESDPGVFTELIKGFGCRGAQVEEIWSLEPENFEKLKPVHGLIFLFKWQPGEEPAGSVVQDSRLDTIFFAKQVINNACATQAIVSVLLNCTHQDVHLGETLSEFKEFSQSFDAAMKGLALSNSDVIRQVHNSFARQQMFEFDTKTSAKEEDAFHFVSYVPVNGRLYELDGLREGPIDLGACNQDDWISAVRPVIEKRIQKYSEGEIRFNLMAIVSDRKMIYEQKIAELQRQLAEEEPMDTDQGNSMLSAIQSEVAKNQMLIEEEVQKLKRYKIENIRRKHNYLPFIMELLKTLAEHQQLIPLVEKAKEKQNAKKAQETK
Chain of UniProt Q12933 (Q12933 whole entry, looked up): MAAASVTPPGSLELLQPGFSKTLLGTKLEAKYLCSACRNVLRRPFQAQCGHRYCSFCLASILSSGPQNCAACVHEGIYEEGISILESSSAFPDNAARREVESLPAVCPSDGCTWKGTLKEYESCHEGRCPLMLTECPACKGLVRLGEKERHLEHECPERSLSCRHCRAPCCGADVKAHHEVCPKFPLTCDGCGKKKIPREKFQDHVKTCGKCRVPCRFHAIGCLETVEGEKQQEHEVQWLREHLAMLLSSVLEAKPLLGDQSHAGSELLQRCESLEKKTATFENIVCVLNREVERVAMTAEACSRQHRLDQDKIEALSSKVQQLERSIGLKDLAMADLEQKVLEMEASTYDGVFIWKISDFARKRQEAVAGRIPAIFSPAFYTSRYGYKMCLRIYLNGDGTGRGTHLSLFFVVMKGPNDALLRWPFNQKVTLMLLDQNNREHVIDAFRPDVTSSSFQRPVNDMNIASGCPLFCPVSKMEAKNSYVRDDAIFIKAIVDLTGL

Row | Target | log2 fold change
1 | TBCE (UniProt Q15813) | 0.001 (inactive)
2 | TNPO3 (UniProt Q9Y5L0) | -0.024 (inactive)
3 | TRIM33 (UniProt H0Y612) | 0.001 (inactive)
4 | TPST2 (UniProt O60704) | 0.057 (inactive)
5 | UBR4 (UniProt Q5T4S7) | 0.01 (inactive)
6 | TTK (UniProt P33981) | 0.143 (inactive)
7 | TP53RK (UniProt Q96S44) | -0.029 (inactive)
8 | TUBGCP3 (UniProt Q96CW5) | 0.014 (inactive)
9 | UBR3 isoform 4 (UniProt Q6ZT12) | 0.015 (inactive)
10 | TRIM33 isoform 2 (UniProt Q9UPN9) | 0.021 (inactive)
11 | TOE1 (UniProt Q96GM8) | -0.04 (inactive)
12 | UBA1 (UniProt P22314) | 0.009 (inactive)
13 | TUBB1 (UniProt Q9H4B7) | -0.046 (inactive)
14 | TUBGCP2 isoform 4 (UniProt Q9BSJ2) | 0.033 (inactive)
15 | TPM4 isoform 2 (UniProt P67936) | 0.002 (inactive)
16 | TMOD1 (UniProt P28289) | 0.019 (inactive)
17 | TRAPPC10 (UniProt P48553) | -0.027 (inactive)

Row | Target | log2 fold change
18 | TRMT12 (UniProt Q53H54) | 0.059 (inactive)
19 | TSPAN13 (UniProt O95857) | 0.119 (inactive)
20 | UBE2H (UniProt P62256) | 0.003 (inactive)
21 | TLE3 isoform 5 (UniProt Q04726) | -0.061 (inactive)
22 | TSFM (UniProt P43897) | 0.06 (inactive)
23 | TRMT2A (UniProt Q8IZ69) | -0.002 (inactive)
24 | TUBA1B (UniProt P68363) | 0.023 (inactive)
25 | TUT4 (UniProt Q5TAX3) | -0.023 (inactive)
26 | TBL2 (UniProt Q9Y4P3) | 0.032 (inactive)
27 | TK1 (UniProt P04183) | 0 (inactive)
28 | TTC5 (UniProt Q8N0Z6) | 0.007 (inactive)
29 | TRNAU1AP (UniProt Q9NX07) | 0.031 (inactive)
30 | UBR5 (UniProt O95071) | 0.012 (inactive)
31 | TRAF2 isoform 2 (UniProt Q12933) | 0.005 (inactive)
32 | UCHL5 isoform 3 (UniProt Q9Y5K5) | -0.015 (inactive)
33 | TRIM23 (UniProt P36406) | 0.01 (inactive)
34 | TRIM11 (UniProt Q96F44) | 0.015 (inactive)
